Results filed as inconclusive are left out. Activity calls are given as the source filed them. Calls follow the shape of the dose curve; as a rule, active = well fitted curve in the direction sought with a large enough effect; inconclusive = small, poorly fitted or top-dose-only effect, or another doubt; inactive = no such curve, though single readings can be large or run the other way.
Biological target: phosphoglycerate mutase (Leishmania major) (UniProt Q4Q090)
Assay: qHTS Validation Assay to Find Inhibitors of Phosphoglycerate Mutase (AID 504548)
Settings: biochemical enzyme activity; Potency: inhibition qHTS; series mostly up to 57.5 µM; activity change, negative = inhibition: at the top concentration
Description: NIH Molecular Libraries Probe Production Network [MLPCN]
NIH Chemical Genomics Center [NCGC]
PI Name: Malcolm Walkinshaw, University of Edinburgh
Several species of the Trypanosomatidae family of parasitic protozoans cause a spectrum of diseases throughout the tropical and subtropical world. Sleeping sickness, caused by two subspecies of Trypanosoma brucei, is endemic to areas of sub-Saharan Africa, while Chagas disease, a manifestation of Trypanosoma cruzi infection, is prevalent throughout Central and South America. In addition, many species of Leishmania are responsible for a range of cutaneous and visceral diseases, causing ulcers, destructive lesions and kalaazar, a lethal infection of the viscera. Collectively, these organisms infect 30 million people worldwide (~500 million live in endemic areas), and account for ~130,000 deaths annually. Given their debilitating and prevalent nature, trypanosomatid parasites impose a heavy medical, economic and social burden on entire populations, primarily in the developing world. The problem is further exacerbated by the fact that existing treatments have progressed little in the past 50 years, and current drugs show high toxicity and poor efficacy.
Blood-stream stages of T. brucei are entirely dependent on glycolysis as a source of ATP, and the tricarboxylic acid cycle and oxidative phosphorylation are both repressed. Glycolysis in axenically cultured T. cruzi, representing the intracellular pathogenic stage, is also essential for these parasites. […] Previous studies have shown that the glycolytic enzyme, phosphoglycerate mutase (PGAM), is a viable target for drugs to kill these parasites. […] Furthermore, the cobalt centers present within PGAM are only found in trypanosomatid and plant PGAMs, and are known to be required for activity, thereby providing an additional target. Moreover, trypanosomatid PGAMs are completely different from the enzyme that performs the same function in humans: the parasite and host enzymes share no structural or even mechanistic features; specificity is therefore unlikely to be an issue.
NCGC Assay Protocol Summary:
Briefly, 3ul of substrate buffer (all columns) are dispensed into Greiner white solid bottom 1536-well assay plates. Compounds are then transferred via Kalypsys pin tool equipped with 1536-pin array (10nl slotted pins, V&P Scientific, San Diego, CA). Following addition of compound, 1ul of Lm PGAM (1.25nM final concentration, columns […]) is added to initiate the reaction; columns 3-4 receive only TEA buffer as negative controls. The plates are then incubated at room temperature for 45 minutes. Kinase-GloPlus reagent is added (2ul) and plates incubated for 10 minutes, before being transferred to a ViewLux high-throughput CCD imager (PerkinElmer) wherein single end-point measurements of luminescence are acquired using a clear filter. All reagents are diluted in an assay buffer consisting of 100 mM TEA (pH 7.6), 5 mM MgCl2 and 0.01% Tween-20.
% is scaled to controls: 0 for no effect and ±100 for the full control effect.

Sequence of phosphoglycerate mutase (Leishmania major) (Q4Q090 1-553): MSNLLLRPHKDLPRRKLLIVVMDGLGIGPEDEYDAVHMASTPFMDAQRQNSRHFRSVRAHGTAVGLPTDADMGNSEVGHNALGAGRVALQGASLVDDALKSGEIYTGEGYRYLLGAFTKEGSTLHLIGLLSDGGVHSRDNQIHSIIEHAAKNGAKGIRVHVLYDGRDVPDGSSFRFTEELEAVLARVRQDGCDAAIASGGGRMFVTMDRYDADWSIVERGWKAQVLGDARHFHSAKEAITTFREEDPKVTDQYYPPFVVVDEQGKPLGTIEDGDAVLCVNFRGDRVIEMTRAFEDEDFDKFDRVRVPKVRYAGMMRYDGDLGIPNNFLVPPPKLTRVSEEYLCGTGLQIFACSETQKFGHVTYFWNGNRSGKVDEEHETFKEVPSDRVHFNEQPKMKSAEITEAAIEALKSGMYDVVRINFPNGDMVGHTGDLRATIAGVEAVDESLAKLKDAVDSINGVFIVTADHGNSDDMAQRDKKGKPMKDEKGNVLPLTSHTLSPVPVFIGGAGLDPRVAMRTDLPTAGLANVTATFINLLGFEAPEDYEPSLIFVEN

Compound | activity change, negative = inhibition | Potency
CC(=O)/C=C1\C(=O)N(C)c2ccccc21 | 9% (inactive) | –
CNC(=O)[C@H]1O[C@@H](n2cnc3c(NCc4ccc(N)cc4)ncnc32)[C@H](O)[C@@H]1O | 11.9% (inactive) | –
O=C(O)c1cc([N+](=O)[O-])ccc1NCCCc1ccccc1 | 19% (inactive) | –
COc1ccccc1CNCCCCCCNCCCCCCCCNCCCCCCNCc1ccccc1OC | 11.6% (inactive) | –
NC[C@H]1O[C@@H](n2cnc3c(N)ncnc32)[C@H](O)[C@@H]1O | -0.284% (inactive) | –
OCC1O[C@H](O)C(Cl)C(O)C1O (stereo not given in full) | 8.07% (inactive) | –
OCC1O[C@H]([S-])[C@H](O)[C@@H](O)[C@@H]1O.[Au+] (stereo not given in full) | -4.34% (inactive) | –
O=c1[nH]c2cc(Cl)c(Cl)cc2[nH]c1=O | 2.12% (inactive) | –
CN(C)c1ccc(/C=C2\C(=O)Nc3ccccc32)cc1 | -13.2% (inactive) | –
NC(=S)c1ccc[n+]([C@@H]2O[C@@H](COP(=O)([O-])OP(=O)(O)OC[C@H]3O[C@@H](n4cnc5c(N)ncnc54)[C@H](OP(=O)(O)O)[C@@H]3O)C(O)C2O)c1 (stereo not given in full) | -8.37% (inactive) | –
N#C/C(=C\c1c[nH]c2ccccc12)C(=O)c1ccc(O)c(O)c1 | 5.99% (inactive) | –
CN(C)c1nc(N)c(C(=O)N=C(N)N)nc1Cl | -5.34% (inactive) | –
O=C(O)CC1CC(c2ccccc2)=NO1 (stereo not given) | 4.98% (inactive) | –
COc1ccccc1N1CCN(CCCCNS(=O)(=O)c2cccc3c(N(C)C)cccc23)CC1 | 7.45% (inactive) | –
Cn1ncc(S(=O)(=O)Cc2ccccc2)c(Br)c1=O | -3.65% (inactive) | –
CCN1/C(=C/C(C)=O)Sc2ccc(OC)cc21 | -5.12% (inactive) | –
C=CC(=O)c1ccc(CCCCCC)cc1 | 18.3% (inactive) | –
NC(=S)NCCC[C@H](N)C(=O)O | -1.26% (inactive) | –
CN1CCc2cc(NC(=O)Nc3cccnc3)ccc21 | 15.9% (inactive) | –
O=[N+]([O-])c1ccc(CSc2ncnc3c2ncn3[C@@H]2O[C@H](CO)[C@@H](O)[C@H]2O)cc1 | 7.47% (inactive) | –

Compound | activity change, negative = inhibition | Potency
CC1CN(S(=O)(=O)c2cccc3cnccc23)CCN1 (stereo not given) | 0.42% (inactive) | –
COC1=C(OC)C(=O)c2ccccc2C1=O | -5.3% (inactive) | –
CCCn1c(=O)c2[nH]c(-c3ccc(OCC(=O)NCCN)cc3)nc2n(CCC)c1=O | -1.07% (inactive) | –
COc1cccc(C(=O)NCCN2CCN(c3ccc(Cl)cc3)CC2)c1 | -2.33% (inactive) | –
N#C/C(=C\c1ccc(O)c(O)c1)C(=O)NCc1ccccc1 | 2.96% (inactive) | –
CCOC(=O)C1=C(C)NC(C)=C(C(=O)OCC)C1c1c(F)c(F)c(F)c(F)c1F | -3.62% (inactive) | –
O=c1[nH]c2cc(C(F)(F)F)ccc2n1-c1cc(C(F)(F)F)ccc1O | 9.86% (inactive) | –
C[C@@H](NC(=O)/C(C#N)=C/c1ccc(O)c(O)c1)c1ccccc1 | -1.39% (inactive) | –
O=C(CCCCCN1CCN(c2ccccc2-c2ccccc2)CC1)NC1CCCc2ccccc21 (stereo not given) | 7.59% (inactive) | –
CCCN(CC1CC1)c1nc(C)nc(Nc2c(Cl)cc(Cl)cc2Cl)c1Cl | -1.95% (inactive) | –
CCC1C(=O)OCC1Cc1cncn1C (stereo not given) | – | inactive
COc1cc2c(CCNC(C)=O)c[nH]c2cc1Cl | 7.99% (inactive) | –
Cn1cc(C2=C(c3ccc(Cl)cc3Cl)C(=O)NC2=O)c2ccccc21 | -6.78% (inactive) | –
Oc1cc2c(cc1O)CN(C(=S)NCCc1ccc(Cl)cc1)CCC2 | -2.13% (inactive) | –
NCC1OC(O[C@H]2[C@H](O)[C@@H](OC3C(O)C(N)CC(N)C3OC3OC(CO)C(O)C(O)C3N)O[C@@H]2CO)C(N)C(O)C1O (stereo not given in full) | 12.2% (inactive) | –
CN(C)c1nc2c(Br)c(Br)c(Br)c(Br)c2[nH]1 | -19% (inactive) | –
NC[C@@H]1O[C@H](C23CC4CC(CC(C4)C2)C3)Cc2c1ccc(O)c2O | 4.1% (inactive) | –
Nc1nc(SCc2ccc([N+](=O)[O-])cc2)c2ncn([C@@H]3O[C@H](CO)[C@@H](O)[C@H]3O)c2n1 | 1.44% (inactive) | –
Cn1c(=O)c2[nH]c(-c3ccccc3)nc2n(C)c1=O | -2.23% (inactive) | –
C[N+]1(C)C2CC(OC(=O)[C@H](CO)c3ccccc3)CC1C1OC12 (stereo not given in full) | – | inactive

— PubChem BioAssay (NCATS)
